Whole data set: some 81,000 sequences, median “one-hybrid fitness for binding parS DNA” near -0.17, cut for the highest 2% near 0.51. The list comes from a sample in which the highest values are over-represented; it also holds similar and randomly drawn sequences.
B1: Caulobacter ParB omega fusion; a variant is named by its letters at X, in order, B8GW30 (parent)
chain: MESVVVGEPGMSEGRRGLGRGLSALLGEVDAAPAQAPGEQLGGSREAPIEILQRNPDQPRRTFREEDLEDLSNSIREKGVLQPILVRPSPDTAGEYQIVAGERAWRAAQRAGLKTVPIMVRELDDLAVLEIGIIENVQRADLNVLEEALSYKVLMEKFERTQENIAQTIGKSXSHVANXMRLLXLPDEVQSYLVSGELTAXHARAIAAAADPVALAKQIIEGGLSVRETEALARKAPNLSAGKSKGGRPPRVKDTDTQALESDLSSVLGLDVSIDHRGSTGTLTITYATLEQLDDLCNRLTRGI

Variants of: B1
Experiment: one-hybrid fitness for binding parS DNA (scaled: cognate 1, non-cognate 0); higher = stronger binding
Conditions: with parS DNA site
Procedure, shortened: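 Selection: bacterial one-hybrid in E. coli USO, HIS3 reporter with the site 19 bp from the promoter, 48 hours at 37°C on M9-minus-histidine plus 0.1 mM IPTG and 5 mM 3-AT. Libraries were Caulobacter ParB with four randomised specificity codons, sequenced on Illumina before and after selection. Fitness is the rescaled log change in variant-to-wild-type read ratio, anchored to the cognate and non-cognate sites.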

one-hybrid fitness for binding parS DNA, 1:
RANG
RASG
RAQG

one-hybrid fitness for binding parS DNA, 0.582:
RYTA

one-hybrid fitness for binding parS DNA, 0.937:
RQVS

one-hybrid fitness for binding parS DNA, 0.908:
RADG
RKCC
RTRG

one-hybrid fitness for binding parS DNA, 0.885:
RIAT

one-hybrid fitness for binding parS DNA, 0.469:
RAQY

one-hybrid fitness for binding parS DNA, 0.21:
RKHM

one-hybrid fitness for binding parS DNA, 0.367:
RIAM

one-hybrid fitness for binding parS DNA, 0.6:
RMTA

one-hybrid fitness for binding parS DNA, 0.435:
RACY

one-hybrid fitness for binding parS DNA, 0.921:
RKLC

one-hybrid fitness for binding parS DNA, 0.396:
RTRN

one-hybrid fitness for binding parS DNA, 0.806:
RKNC

one-hybrid fitness for binding parS DNA, 0.541:
RFTA

one-hybrid fitness for binding parS DNA, 0.923:
RKDC

one-hybrid fitness for binding parS DNA, 0.376:
RGTA

one-hybrid fitness for binding parS DNA, 0.578:
RSTA
RVTA

one-hybrid fitness for binding parS DNA, 0.581:
RQKY

one-hybrid fitness for binding parS DNA, 0.864:
RQKS

one-hybrid fitness for binding parS DNA, 0.882:
RKHC

one-hybrid fitness for binding parS DNA, 0.55:
RITA

one-hybrid fitness for binding parS DNA, 0.281:
RKRM

one-hybrid fitness for binding parS DNA, 0.574:
RQTA

one-hybrid fitness for binding parS DNA, 0.272:
RKLM

one-hybrid fitness for binding parS DNA, 0.516:
RHTA

one-hybrid fitness for binding parS DNA, 0.609:
RCTA

one-hybrid fitness for binding parS DNA, 0.599:
RLTA

one-hybrid fitness for binding parS DNA, 0.268:
RAGH

one-hybrid fitness for binding parS DNA, 0.316:
RQVN

one-hybrid fitness for binding parS DNA, 0.241:
RAHP

one-hybrid fitness for binding parS DNA, 0.971:
RACG

one-hybrid fitness for binding parS DNA, 0.228:
RACF

one-hybrid fitness for binding parS DNA, 0.925:
RKYC

one-hybrid fitness for binding parS DNA, 0.612:
RTTA

one-hybrid fitness for binding parS DNA, 0.99:
RAGG

one-hybrid fitness for binding parS DNA, ≤ 0.2:
GARV
QRMF
EYTA
NTTA
DTTA
KQTA
NQTA
NYTA
DRTA
NRTA
FTDF
KGIS
VCHR
EKES
KHQG
LHTY
DYTC
APHT
YEEE
RETA
RDTA
NLQR
HMPW
LVSL
QMTR
KAGR
GRLC
QTFT
ATQR
IINN
QNFC
RPTA
NVTA
DFTA
EITA
EFTA
DITA
AVTA
GLTC
TSQQ
VYNA
AYGG
SRQV
FRFR
ACAI
TPWT
GHMG
PGAS
DATA
DLTA
NLTA
HHAP
NDPH
RCLD
KLRG
RIFR
RIAQ
QSSH
PVNK
RQKP
RQVD
RQKD
TGHV
GPHD
RAYH
RANQ
RANE
RAYD
RARP
RARD
PSYN
WIKS
SDEV
WGFG
PYGM
CARA
PAYT
APAI
YGRH
RASR
RALD
RAHK
RALP
RAGP
ACSG
LMLS
QSHN
TPPK
GNDG
GGIR
HVTA
LPSV
VEFL
RAQK
RADD
QSRC
AVDS
RKSH
RKHQ
RKLR
RKRK
RKSD
DVNN
VNYS
PWEG
NNLY
VLIA
VPYR
LEDT
PHLT
MREY
RKDF
RKND
RKCH
RKYR
RKDR
RKCD
RKNP
IKIT
LFDR
IRTA
MSDQ
EAWR
DRKV
LAGW
RPIL
QIFK
ANVG
RTHP
RTRQ
RTGH
RTLQ
RTLR

one-hybrid fitness for binding parS DNA, 0.459:
RWTA

one-hybrid fitness for binding parS DNA, 0.997:
RTGG

one-hybrid fitness for binding parS DNA, 0.746:
RKTA

one-hybrid fitness for binding parS DNA, 0.33:
RTGM

one-hybrid fitness for binding parS DNA, 0.494:
RQYY

one-hybrid fitness for binding parS DNA, 0.375:
RQVY

one-hybrid fitness for binding parS DNA, 0.586:
RATA

one-hybrid fitness for binding parS DNA, 0.45:
RTHN

one-hybrid fitness for binding parS DNA, 0.234:
RASF

one-hybrid fitness for binding parS DNA, 1.02:
RTLG

one-hybrid fitness for binding parS DNA, 0.213:
RKYQ

one-hybrid fitness for binding parS DNA, 0.834:
RIFT

one-hybrid fitness for binding parS DNA, 0.372:
RADN

one-hybrid fitness for binding parS DNA, 0.473:
RNTA

one-hybrid fitness for binding parS DNA, 0.956:
RARG

one-hybrid fitness for binding parS DNA, 0.656:
RRTA

one-hybrid fitness for binding parS DNA, 0.737:
RKRC

one-hybrid fitness for binding parS DNA, 0.812:
RKSC

one-hybrid fitness for binding parS DNA, 1.01:
RAYG
RAHG
RALG
RTHG

one-hybrid fitness for binding parS DNA, 0.297:
RIFF
